SARS PLP yeast = SARS-CoV PLP inhibition in yeast; Potency, µM (doses to about 32.9 µM), actives largely listed as activators; actives 0.19% (n = 330,000); S. cerevisiae expressing SARS-CoV PLpro, growth rescue; AID 485353; calls by dose curve; note: nearly all actives have a fitted effect of over 55% in size
Pf growth 96h = P. falciparum growth inhibition at 96 hours; P. falciparum luciferase reporter growth, 96 h; AID 504834; Potency, µM (titrated, usually from 28.7 µM), usual class: inhibitors; actives 6.9% (n = 320,000)
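Delayed-death screen, second-generation endpoint: infected erythrocytes, 2% hematocrit, 0.05% parasitemia final; 96 hours at 37 C, 5% CO2; luciferase detection reagent; luminescence decrease equals reduced growth.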
Sm TGR inh = blocks Schistosoma mansoni thioredoxin glutathione reductase | purified TGR, DTNB reduction, TNB absorbance 405 nm | actives 3% (n = 360,000) | Potency, µM (doses to about 114 µM), actives largely listed as inhibitors; note: nearly all actives have a fitted effect of over 60% in size
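First, TGR (20 nM dispensed) and NADPH were mixed with compound. Second, a 15 min room-temperature incubation followed. Third, further NADPH and then DTNB were added to start the reaction. Finally, TNB absorbance was monitored kinetically.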
Pf growth 48h = inhibits P. falciparum growth in the first generation, 48 h; Potency, µM (series often up to 28.7 µM), actives largely listed as inhibitors; actives 5.9% (n = 310,000); P. falciparum luciferase growth in erythrocytes, 48 h
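Luminescence readout; reporter = integrated firefly luciferase in P. falciparum. RBC culture at 2% hematocrit, 0.1% parasitemia final, 37 C/5% CO2; decreased signal taken as growth inhibition.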
Hits are given with their value; i = inactive; ? = inconclusive; nt = not tested or not shown; ! = not confirmed by another sample; [ ] = another dose, or the depositor's remark. The list is not random: actives were taken first. Their share in the collection is about 12%. Unless noted, calls come from the whole dose curve; as a rule, active = well fitted curve in the direction sought with a large enough effect; inconclusive = small, poorly fitted or top-dose-only effect, or another doubt; inactive = no such curve, though single readings can be large; an effect the other way counts as inactive or inconclusive.

SMILES	SARS PLP yeast	Pf growth 96h	Sm TGR inh	Pf growth 48h
CCN1CCN(S(=O)(=O)c2cc(OCC(=O)NC3CCCCC3)c(C)cc2Cl)CC1	i	i	i	2.08µM
O=C(Nc1ccc(N2CCOCC2)cc1)NC1CCCCC1	i	i	i	?
Cc1ccc(CNC(=O)c2cc3c(=O)n(Cc4ccco4)ccc3nc2C)cc1	nt	nt	25.1µM	nt
Cc1ccc(Nc2nc(-c3ccc(S(=O)(=O)N4CCOCC4)cc3)cs2)cc1Cl	i	i	i	10.4µM
CC(C)OCCCn1c(=N)c(C(N)=S)cc2c(=O)n3ccccc3nc21	i	13.1µM	i[11.4 µM]	nt
COc1nc(N(c2ccccc2)c2ccccc2)nc(-n2ccnc2)n1	i	?	i	12µM
O=C1CC(N2CCC(n3c(=O)[nH]c4ccccc43)CC2)C(=O)N1Cc1ccccc1 (configuration not stated)	i	nt	i	?
COc1ccccc1N1C(=O)C(Cl)=C(N2CCCC2)C1=O	i	9.3µM	i	i
COc1ccc(C(c2nnnn2Cc2cccs2)N2CCN(c3ccc(F)cc3)CC2)cc1OC (configuration not stated)	i	13.1µM	?	5.86µM
C=CCN1C(=O)C(CC(=O)Nc2ccccc2)N(Cc2ccccn2)C1=S (configuration not stated)	i	i	i	?
COc1ccccc1N1CCN(C(=O)C(=O)c2cn(CC(=O)N3CCCC3)c3ccccc23)CC1	i	9.28µM	i	?
COC(=O)C1=C(C)N(Cc2ccccc2)C(=NCCc2cccnc2)N[C@H]1c1ccccc1	i	14.7µM	i	?
CCOC(=O)N1CCN(C(=O)c2ccc3c(c2)NC(=O)/C(=C/c2ccccc2)S3)CC1	i	15µM	i	i
COc1ccccc1CNC(=O)c1ccc(S(=O)(=O)N2CCCC2)cc1	i	i	i	i
C=CCNc1nc(N)c([N+](=O)[O-])c(NCc2ccccc2)n1	i	?	i	i
CC(C)c1ccc(NC(=O)Cn2nnc(C(=O)NCc3ccc4c(c3)OCO4)c2N)cc1	i	9.3µM	i	i
Cc1cc(NS(=O)(=O)c2ccc(NC(=S)NC(=O)c3ccc(Br)cc3)cc2)no1	i	i	50.1µM	i
COc1c(Cl)cc(Cl)cc1/C=C/C(=O)c1ccc(NC(=O)c2cccs2)cc1	i	i	i	5.22µM
C[C@@]12CCC(=O)C=C1C=C[C@H]1[C@H]3CC[C@](O)(CCC(=O)O)[C@]3(C)CC[C@@H]12	nt	6.42µM	nt	?
O=S(=O)(c1ccccc1)c1nc(-c2cccs2)oc1SCc1ccccc1Cl	nt	nt	i	nt
COc1cccc(CN2CCCCC2c2cccnc2)c1 (configuration not stated)	i	i	i	?
CCC(C)(C)n1nnnc1C(c1cccs1)N1CCc2ccccc21 (configuration not stated)	i	i[5.75 µM]	i	9.3µM
CCOc1ccc(C(=O)Nc2ccc(N3CCN(C)CC3)cc2)cc1	i	i	i	i
COc1cc2nc(Nc3ccc(F)cc3)nc(N)c2cc1OC	i	i	i	0.522µM
CCCN(CC1CC1)C(=S)NC(=O)c1cc(Br)ccc1Cl	i	?	i	13µM
SMILES	SARS PLP yeast	Pf growth 96h	Sm TGR inh	Pf growth 48h
COC(=O)c1cc(S(=O)(=O)N2c3ccccc3CC2C)cn1C (configuration not stated)	i	i	i	i
O=C(NC1CCCC1)c1ccc2c(c1)N(Cc1ccccc1)CCS2	i	10µM	i	?
CCOc1ccc(NC(=O)C2CCN(S(=O)(=O)c3ccc4c(c3)NC(=O)C(C)S4)CC2)cc1 (configuration not stated)	i	?	i	?
COc1cc(C2CC(=O)C=C(O)C2)cc(OC)c1OC (configuration not stated)	i	?	i	5.9µM
COc1cc(OC)c(OC)cc1CNC(=O)c1ccc(S(=O)(=O)N2CCCCC2)cc1	i	5.2µM	i	9.3µM
CCC1=C(OC(=O)N(CC)CC)N2C(=O)OC(=NCCc3c[nH]c4ccccc34)[C@]2(C)[C@H]2C1=CC[C@H]1C(=O)N(CC(=O)OC)C(=O)[C@H]12	i	15µM	i	9.3µM
COc1ccc2c(C)c(CCC(=O)NCCc3ccc(OC)c(OC)c3)c(=O)oc2c1	nt	nt	i	nt
COC(=O)C1=C(C)N(Cc2ccccc2)C(=NCC2CC2)N[C@H]1c1ccccc1	i	i	i	9.28µM!
CCCCOc1ccc(-c2nnn(CC(=O)NCc3ccco3)n2)cc1	i	i	i	i
CCOCCCn1c(=NC(C)=O)c(C#N)cc2c(=O)n3cccc(C)c3nc21	i	?	i	i
CCC(C)(C)n1nnnc1C(c1cccnc1)N1CCCc2ccccc21 (configuration not stated)	i	i	i	?
COC(=O)C1=C(c2c(C)noc2C)C[C@@H]2CC[C@H]1N2C(=O)NCc1ccc(C(F)(F)F)cc1	i	i	i	?
COc1ccccc1NC(=O)C1=C(C)Nc2c(C(=O)Nc3ccc(F)cc3)cnn2C1c1cccc([N+](=O)[O-])c1 (configuration not stated)	nt	nt	i	nt
Cc1ccc2c(c1)cc(C(=O)N[C@@H](Cc1ccccc1)C(=O)O)n2C	i	i	i	i
COc1cccc(C(c2nnnn2Cc2ccccc2)N2CCN(C(=O)c3ccco3)CC2)c1OC (configuration not stated)	i	?	i	9.3µM
CCN(CC(=O)Nc1c(F)cccc1F)C(=O)c1ccc(NC(=O)CC2SC(N3CCCC3)=NC2=O)cc1 (configuration not stated)	i	13µM	i	i
COc1cccc(C(=O)NCc2ccc3c(c2)OCO3)c1OC	i	?	i	i
CCCCNC(=O)c1ccc2c(c1)N(CC)C(=O)c1ccccc1S2(=O)=O	i	1.5µM	i	i
CC(=O)Nc1ccc(-c2nnn(CC(=O)c3ccccc3)n2)cc1Cl	i	?	i	?
O=C(NCc1ccco1)C12CC3CC(C1)CC(C(=O)NCc1ccco1)(C3)C2	i	i	40µM	i
CCc1ccc(OCC(=O)N(Cc2ccco2)Cc2ccco2)cc1	nt	nt	i	nt
O=C(NCCCl)Nc1ccccc1OCCOc1ccccc1NC(=O)NCCCl	i	2.1µM	i	2.1µM
CCCCn1c(=N)n(CCOc2ccc(C)cc2)c2ccccc21	i	i	i	7.4µM
COc1ccc2c(c1)/C(=C/c1cnc[nH]1)C(=O)N2	i	5.22µM	i	?
COc1ccc(C(CC(=O)Nc2ccc(F)c(Cl)c2)N2Cc3ccccc3C2=O)cc1OC (configuration not stated)	nt	nt	i	nt
SMILES	SARS PLP yeast	Pf growth 96h	Sm TGR inh	Pf growth 48h
C=CCc1ccc(OC(=O)NC2CCCCC2)c(OC)c1	i	i	22µM	i
Cc1ccc(C)c(NC(=O)Cn2c(=O)n(CC(=O)NCCc3ccccc3)c(=O)c3ccccc32)c1	nt	nt	i	nt
Cc1ccc(/C=C2\SC(=S)N(CCC(=O)N3CCCCC3)C2=O)cc1	i	i	i	i
COc1ccccc1NC(=O)c1oc2ccccc2c1NC(=O)C1CC1	i	15µM	i	12µM
Cc1cccc(OCCC(=O)NNC(=O)c2ccoc2C)c1	i	i	i	i
O=C(Nc1cccc(S(=O)(=O)N2CCCCC2)c1)c1ccc2c(=O)n3c(nc2c1)CCCCC3	i	13.1µM	i	?
FC(F)(F)c1cccc(NC(=S)NC(c2ccccc2)c2ccccc2)c1	i	2.62µM	i	3.7µM
COc1ccc(C(=O)CCNc2ccc(F)cc2)cc1	i	i	3.2µM	i
COC(=O)C1=C(c2cccc(C#N)c2)C[C@@H]2CC[C@H]1N2C(=O)NCc1ccc(F)cc1	i	i	i	?
O=c1c(-c2ccc(O)cc2)coc2cc(O)cc(O)c12	i	i	i	i
CCn1c(C)c(C2N3CC4(C)CN2CC(C)(C3)C4=O)c2ccccc21 (configuration not stated)	nt	nt	i	nt

Assay outcomes (PubChem BioAssay)
